# Source: PubChem BioAssay
# Compounds with a hit are over-represented: about 3.5% of the library has one in this group of screens.
# FBW7 act = human FBW7 E3 ligase activation, primary screen. Q969H0. 0.13% of 650,000 active. AlphaScreen FBW7–phospho-cyclin E peptide binding, activator screen. normalized activity (activation), % at 26.1 µM. AID 1259310; in the data active means normalized activity above about 1.9%;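 further: purified mutant Fbw7 with reduced substrate affinity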
# Target sequence (Q969H0 whole entry, looked up): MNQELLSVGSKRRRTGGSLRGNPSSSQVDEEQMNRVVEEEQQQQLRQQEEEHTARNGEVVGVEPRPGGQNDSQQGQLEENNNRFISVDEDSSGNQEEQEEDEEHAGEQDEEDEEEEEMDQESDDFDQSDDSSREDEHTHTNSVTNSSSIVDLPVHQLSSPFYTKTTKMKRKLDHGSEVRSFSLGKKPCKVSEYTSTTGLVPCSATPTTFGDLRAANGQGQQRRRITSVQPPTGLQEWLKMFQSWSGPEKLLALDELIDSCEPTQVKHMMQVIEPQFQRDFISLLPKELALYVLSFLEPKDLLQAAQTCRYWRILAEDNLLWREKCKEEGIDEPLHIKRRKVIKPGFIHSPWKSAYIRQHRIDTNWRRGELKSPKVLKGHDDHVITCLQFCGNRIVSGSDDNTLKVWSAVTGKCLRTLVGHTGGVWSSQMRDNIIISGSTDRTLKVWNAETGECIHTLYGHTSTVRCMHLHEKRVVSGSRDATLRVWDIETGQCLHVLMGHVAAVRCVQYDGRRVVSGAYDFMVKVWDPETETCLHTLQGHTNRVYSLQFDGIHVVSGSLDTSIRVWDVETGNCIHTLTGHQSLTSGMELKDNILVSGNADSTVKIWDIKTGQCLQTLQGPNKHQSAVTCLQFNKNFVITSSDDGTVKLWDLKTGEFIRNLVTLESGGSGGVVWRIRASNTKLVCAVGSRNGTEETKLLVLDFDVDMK
# TEAD-YAP inh = TEAD-YAP interaction inhibition. 1.4% of 640,000 active. inhibition, % at 9.12 µM. AID 1259422. HEK-TIYL cells, TEAD-Gal4/YAP UAS-luciferase luminescence; in the data active means inhibition above about 32%;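 further: 0% = median of test compound wells and 100% = reference inhibitor wells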
# MITF inh = blocks human microphthalmia-associated transcription factor; O75030; AlphaScreen MITF homodimerization, bead proximity signal; inhibition, % at 2.6 µM; 0.91% of 650,000 active; in the data active means inhibition above about 50%;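 further: 0% = vehicle wells with protein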
# GPR151 activ = human GPR151 activation; AID 1508602; PathHunter beta-arrestin GPR151 cells, luminescence; activation, % at 11.2 µM; 1% of 650,000 active; Q8TDV0; in the data active means activation above about 4.9%;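 further: 0% = median of compound wells and 100% = cells with positive control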
# GPR151 conf act = human GPR151 activation, confirmation screen; shares compounds with GPR151 activ; GPR151 PathHunter beta-arrestin cells, luminescence, 90 min; % of EA-reagent control over plate median; activation, % at 11.2 µM; 6,700 tested, under 10 active;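 active means mean percent activation across replicates above the confirmation screen cutoff of 4.91%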
# GPR119 ag = activates human GPR119 in a GPR151 counter-screen; shares compounds with GPR151 activ; GPR119 PathHunter beta-arrestin cells, luminescence, 90 min; 0 = compound-well median, 100 = enzyme-acceptor control; activation, % at 11.2 µM; 0.3% of 6,700 active; AID 1508611;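 active means mean percent activation in the counterscreen above 29.09%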;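 further: counterscreen on off-target GPR119 to flag nonselective hits from the GPR151 activator screen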
# * = called active by the depositor; x = no result shown.
SMILES,FBW7 act,TEAD-YAP inh,MITF inh,GPR151 activ,GPR151 conf act,GPR119 ag
COc1cc(C(=O)N(Cc2nc(-c3ccc(C)cc3)no2)C(C)C)cc(OC)c1OC,0,6,9,8.3*,-2,-18
COc1ccc(/C=N/NC(=O)c2cc(-c3cccc(OC)c3)n[nH]2)cc1,0,-4,8,2,x,x
Cc1cc(C)cc(NS(=O)(=O)c2cc(C(N)=O)ccc2C)c1,0,7,14,13*,0,8
COc1cccc2c1C(=O)c1c(O)c3c(c(O)c1C2=O)C[C@@](O)(C(C)=O)C[C@@H]3OC1CC(N)C(O)C(C)O1 (stereo partly drawn),0,x,35,1,x,x
O=C(CSc1nc2ccsc2c(=O)n1Cc1ccccc1F)c1ccc(Cl)cc1,0,-11,1,-3,x,x
O=C(O)/C(=C\c1ccc2c(c1)OCO2)NC(=O)c1cccc2ccccc12,0,-6,-8,2,x,x
COc1ccc(C2=NN(C(=O)CSc3nnc(CNC(=O)c4cccs4)n3-c3ccccc3OC)C(c3ccc(F)cc3)C2)cc1 (stereo not drawn),0,2,3,-1,x,x
CC1CCN(C(=O)C2=CC(c3cccs3)=NS(=O)(=O)N2C)CC1,0,5,-6,5.4*,-1,-13
CC(C)(NC(=O)c1cccc(C(F)(F)F)c1)c1ccncc1,0,-17,-8,-1,x,x
O=C1c2ccccc2C(=O)N1OS(=O)(=O)c1ccc(Cl)cc1,1,2,14,17*,0,4
COc1cc([N+](=O)[O-])ccc1NC(=O)N1CC(C)OC(C)C1 (stereo not drawn),0,5,-20,7.0*,0,1
COc1ccc(S(=O)(=O)N2CCN(CCCc3ccccc3)CC2)cc1,0,2,47,-1,x,x
CCOc1cc(C(=O)O)cc(I)c1OCc1ccccc1,0,8,-1,9.2*,0,7
O=C1CCCN1CCCNc1nc2ccccc2c2nc(-c3cccnc3)nn12,0,20,10,6.3*,1,15
N=c1c(N)c1N(CCN1CCOCC1)C(=O)c1cccc(-n2ncc3cc(N(c4c(N)c4=N)c4c(N)c4=N)ccc32)c1,0,1,-22,3,x,x
O=C(CNC(=O)c1cc(N2CCOCC2)ccn1)Nc1ccc(F)c(F)c1F,0,-3,11,5.0*,-1,-2
O=C(O)Cc1ccc(NC(=O)c2ccccc2-c2ccccc2C(=O)O)cc1,0,7,7,6.6*,-1,-11
Cc1nc2cc(-c3cccc(F)c3)nn2c(NCCN)c1C,0,-62,-2,5.2*,0,-5
O=C(Nc1ccc(Oc2ccc(Cl)cc2)cc1)c1cc2cc(Br)ccc2oc1=O,0,5,-7,-1,x,x
c1ccc(OCCNc2nc(Nc3ccc(-n4ccnc4)cc3)nc3c2ncn3-c2ccsc2)cc1,0,25,-1,0,x,x
CNS(=O)(=O)c1cccc(C(=O)OCc2cc(C(C)=O)ccc2OC)c1,0,-9,-2,5.0*,0,3
O=C(NCC1CCCO1)c1ccc(CNc2nc(=S)[nH]c3ccccc23)cc1 (stereo not drawn),0,5,9,1,x,x
CCOc1ccc(C2Nc3ccccc3-c3nnc(SCc4ccccc4F)nc3O2)cc1OC (stereo not drawn),0,-3,10,5.8*,0,15
O=C(Nc1ccccc1Cl)C1CCCCC1,0,-1,16,0,x,x
CNS(=O)(=O)c1ccccc1Nc1cc(NC(=O)Cc2ccc(OC)cc2)ncc1C(F)(F)F,0,93*,-9,11*,-1,-3
CCOC(=O)c1cnc2ccc(OC)cc2c1Nc1ccccc1CC,0,-6,-19,1,x,x
O=C1CCC([N+](=O)[O-])C(c2ccc(Cl)c(Cl)c2)N1 (stereo not drawn),0,-6,-7,-1,x,x
COC(=O)COc1cccc2c1ccc1c3c(c(=O)oc12)CCCC3,0,0,6,0,x,x
N#Cc1ccc(NC(=O)CCCc2ccccc2)cc1,0,-81,8,5.1*,0,-8
